Values without a mark were called inactive. Active and inactive are the calls of the source. Calls come from the whole dose curve; as a rule, active = well fitted curve in the direction sought with a large enough effect; inconclusive = small, poorly fitted or top-dose-only effect, or another doubt; inactive = no such curve, though single readings can be large or run the other way.
Experiment: qHTS Counterscreen for compound interference against the NCATS DSHEA and TCM libraries (AID 1919978);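 note: compounds preincubated with 1 µM D-luciferin or buffer before detection reagent; % of control where 0% means no effect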
Conditions: firefly luciferase detection reagent interference, luminescence
How it was run: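 Compounds, titrated from 19.5 nM to 39.8 uM final, were pinned onto 1 uM D-luciferin or plain 100 mM potassium phosphate. After 15 min at room temperature, luciferin detection reagent was added for 30 min before the luminescence read.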

SMILES | max response
CCCCCCCC/C=C/CCCCCCCC(=O)O | -3.39%
CC1=C2[C@H]([C@@H](C)CC[C@@H]2/C=C(\C)C(=O)O)[C@@H](O)C1 | -1.15%
O=c1cc(-c2ccc(O)c(O)c2)oc2cc(O[C@@H]3O[C@@H](CO)[C@@H](O)[C@@H](O)[C@H]3O)cc(O)c12 | 0.762%
Cc1ccc(O)c(O)c1 | -0.684%
CCCCCCCCC/C=C/C(=O)CCc1ccc(O)c(OC)c1 | 4.66%
CCCCCCCC/C=C/CCCCCCCCCC(=O)O | -1.3%
CCCCCC/C=C/CCCCCCCCCC(=O)O | 3.83%

Experiment: Dual reporter qHTS for agonist of Pregnane X Receptor (hPXR) against the NCATS DSHEA and TCM libraries: Fluorescence readout (AID 1920058); note: 0% is about no effect
Conditions: PXR dual reporter cells; series mostly up to 40 µM
How it was run: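 Cells were plated at 2000 per well and allowed to attach for 5 h. Test substances were pinned in and incubated roughly 24 h. CellTiter-Fluor was then added and fluorescence measured after 1 h.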

SMILES | outcome
Oc1cc(O)c2c(c1)O[C@@H](c1cc(O)c(O)c(O)c1)[C@H](O)C2 | inactive
O=C(O[C@@H]1Cc2c(O)cc(O)cc2O[C@@H]1c1ccc(O)c(O)c1)c1cc(O)c(O)c(O)c1 | inactive
C=CCc1ccc(OC)c(OC)c1 | inactive
C=C(C)C1CC=C(C)C(O)C1 (centres undefined) | inactive
CC1=C2[C@H](/C=C(\C)C(=O)O)CC[C@@H](C)[C@H]2CC1 | inactive
C=C1CC[C@H]2C[C@@H]1C2(C)C | inactive
C=C1C[C@@]23CC[C@H]4[C@@](C)(CCC[C@@]4(C)C(=O)O[C@@H]4O[C@H](CO)[C@@H](O)[C@H](O)[C@H]4O[C@@H]4O[C@H](CO)[C@@H](O)[C@H](O)[C@H]4O)[C@@H]2CC[C@]1(O[C@@H]1O[C@H](CO)[C@@H](O)[C@H](O)[C@H]1O[C@@H]1O[C@H](CO)[C@@H](O)[C@H](O)[C@H]1O)C3 | inactive

From PubChem BioAssay (NCATS)
